Test results published in PubChem BioAssay (NCATS).
Inconclusive results are not listed. The source made the active and inactive calls. Unless noted, calls come from the whole dose curve; as a rule, active = well fitted curve in the direction sought with a large enough effect; inconclusive = small, poorly fitted or top-dose-only effect, or another doubt; inactive = no such curve, though single readings can be large; an effect the other way counts as inactive or inconclusive.

Assays:
[1] = molecular target: Lysosomal acid glucosylceramidase (Homo sapiens) (UniProt P04062); test: Glucocerebrosidase-p2 (AID 348; in the data active = potency below about 10 µM; note: potency is the fitted concentration of half-maximal effect); settings: purified GBA, blue fluorogenic substrate, 40 min
Summary of the method: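 Compounds titrated from 0.6 nM upwards against 0.2 nM enzyme in pH 5.9 citric acid/KH2PO4, taurocholate, tween-20; blue fluorogenic substrate 80 uM, 40 min room temperature, stopped and read Ex 365/Em 440 for AC50.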

[2] = AP1 Signaling Pathway (AID 357; active = well fitted curve in either direction with a large enough effect, not every such curve was filed as active;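 note: ME-180 reporter cells stimulated with EGF at its EC50 level; % is set by controls: 0 for no effect and ±100 for the full control effect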); settings: ME-180 AP-1-bla reporter, EGF-induced, beta-lactamase ratio, 5 h; at 7.69 µM (top of the series) unless noted
Summary of the method: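 Read-out was the 460nm/530nm emission ratio (excitation 405nm) after CCF4 loading for 2.5 hours at room temperature. Cells carried an AP-1-driven beta-lactamase reporter, were stimulated with EC50 EGF plus compound for 5 hours, and AC50 values came from titrations.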

[3] = Stat Signaling Pathway (AID 446; active = well fitted curve in either direction with a large enough effect, not every such curve was filed as active;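 note: ME-180 cervical cancer cells given 40 pM IL-6 alongside compound; SIE-controlled beta-lactamase reporter measured as 460/530 nm FRET emission ratio; % is set by controls: 0 for no effect and ±100 for the full control effect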); settings: ME-180 SIE beta-lactamase reporter, IL-6 stimulated, 5 h; at 7.69 µM (top of the series) unless noted
Summary of the method: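 ME-180 cells carrying a SIE-driven beta-lactamase reporter are stimulated with 40 pM IL-6 for 5 h at 37C in the presence of compound. The 460/530 nm FRET substrate ratio is read after 2.5 h at RT. Data are normalised to 300 pM IL-6 and to 125 nM JAK inhibitor controls.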

[4] = molecular target: Glucocorticoid receptor (Homo sapiens) (UniProt P04150); test: GR-EFC Redistribution (AID 451; calls by dose curve; note: potency is the fitted concentration of half-maximal effect); settings: CHO-K1 GR-EFC translocation, beta-gal luminescence, 2 h
Summary of the method: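 CHO-K1 cells stably expressing nuclear-localized β-gal enzyme acceptor and GR fused C-terminally to the enzyme donor fragment; ligand-driven nuclear translocation restores β-gal by complementation. Compounds titrated up to 46 uM final, 2 h at 37 °C; luminescence read.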

[5] = molecular target: Mitogen-activated protein kinase 10 (Mus musculus) (UniProt Q61831); test: JNK3 AlphaScreen Assay (AID 530; active = well fitted curve in either direction with a large enough effect, not every such curve was filed as active;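 note: kinase came from lysate of stimulated human HepG2 cells; signal reports phosphorylation of biotinylated GST-cJun 1-79 at Ser73 with 10 µM ATP; % is set by controls: 0 for no effect and ±100 for the full control effect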); settings: JNK3 lysate, c-Jun phosphorylation; series mostly up to 57.1 µM
Summary of the method: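 Inhibitors reduce antibody binding to phosphorylated biotin-cJun, lowering AlphaScreen luminescence. Lysates from HepG2 cells pre-activated by IL-1beta plus TNF-alpha supplied JNK3; compounds were titrated.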

[6] = molecular target: Cytochrome P450 3A4 (Homo sapiens) (UniProt P08684); test: qHTS Assay for Inhibitors and Substrates of Cytochrome P450 3A4 (AID 884); settings: recombinant CYP3A4, Luciferin-PPXE luminescence; series mostly up to 57.1 µM; note: % is set by controls: 0 for no effect and ±100 for the full control effect; nearly all actives have a fitted effect of over 50% in size
Summary of the method: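 20 nM human CYP3A4 with 25 uM Luciferin-PPXE (at KM) in 200 mM KPO4, preincubated 10 min with compound; NADPH regeneration started a 60 min RT reaction. Luciferin detected by luminescence, normalized to 57 uM ketoconazole as full inhibition.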

[7] = qHTS Assay for Lipid Storage Modulators (AID 1519; calls by dose curve); settings: Drosophila S3 cells, BODIPY lipid droplet/cell ratio, laser cytometry, cells loaded with oleic acid; for activity change, negative = inhibition: at 57.5 µM (top of the series)
Summary of the method: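 Cells seeded at 5,000 per well were treated with compounds over a concentration series and loaded with oleic acid (400 uM, as added). Lipid droplet fluorescence (488 nm excitation, 500-530 nm channel) was read by laser-scanning cytometry and normalized to 20 uM Triacsin C.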

[8] = Counterscreen qHTS for small molecule stabilizers of the endoplasmic reticulum resident proteome: GLuc-NoTag assay (AID 1508627); settings: Gaussia luciferase NoTag secretion counterscreen, luminescence, thapsigargin 100 nM for final 4 h; series mostly up to 76.4 µM;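 note: SH-SY5Y cells given compound then 100 nM thapsigargin to empty ER calcium; 0% = thapsigargin alone and -100% = DMSO vehicle control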
Summary of the method: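 SH-SY5Y cells stably expressing constitutively secreted GLuc (no SERCaMP tag) were pre-incubated 5 h, treated with compound for 19 h, then 100 nM thapsigargin for 4 h at 37C; medium GLuc read by coelenterazine luminescence.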

[9] = Confirmatory qHTS for small molecule stabilizers of the endoplasmic reticulum resident proteome: Secreted ER Calcium Modulated Protein (SERCaMP) assay (AID 1508628); settings: SERCaMP secreted luciferase ER calcium/proteostasis reporter; series mostly up to 76.3 µM; note: nearly all actives have a fitted effect of over 40% in size; note: potency is the fitted concentration of half-maximal effect
Summary of the method: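 SH-SY5Y cells stably expressing GLuc-SERCaMP, treated 16 h with compound (primary 1.53, 7.67, 38.3 uM; confirmation 11 concentrations, up to 76.6 uM), then 100 nM thapsigargin for 4 h. Secreted Gaussia luciferase in medium read by coelenterazine luminescence.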

[10] = molecular target: 3',5'-cyclic-AMP phosphodiesterase 4B (Homo sapiens) (UniProt Q07343); test: qHTS Assay for Inhibitors of PDE-IV (AID 607; active = well fitted activation curve with a large enough effect in the main read-out, with a control signal flat, not every such curve was filed as active; note: % of control where 0% means no effect); settings: HEK293 ACTOne CNG channel cells, membrane potential fluorescence; series mostly up to 22.9 µM
Summary of the method: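 HEK293 ACTOne cells with CNG channel (1000/well), endogenous PDE4; membrane potential dye, compounds up to 22.9 uM final. Fluorescence Ex 535/Em 590; RO 20-1724 (100 uM final) as reference.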

[11] = molecular target: Dual specificity protein kinase CLK4 (Homo sapiens) (UniProt Q9HAZ1); test: qHTS Assay for Inhibitors of CDC-like Kinase 4 (Kinase-Glo Assay) (AID 1770); settings: recombinant Clk4, Kinase-Glo ATP depletion luminescence; series mostly up to 66.7 µM; note: % is set by controls: 0 for no effect and ±100 for the full control effect; nearly all actives have a fitted effect of over 65% in size
Summary of the method: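 Recombinant human Clk4 (25 nM) phosphorylated RS repeat peptide (100 uM) with 1 uM ATP in Tris pH 7.5/MgCl2/EGTA/DTT/Triton buffer for 4.5 h at room temperature. Residual ATP was quantified by Kinase-Glo luciferase luminescence.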

[12] = molecular target: Dual specificity protein kinase CLK4 (Homo sapiens) (UniProt Q9HAZ1); test: qHTS Assay for Inhibitors of CDC-like Kinase 4 (ADP-FP Assay) (AID 1795); settings: Transcreener ADP fluorescence polarization; series mostly up to 50 µM; note: % is set by controls: 0 for no effect and ±100 for the full control effect; nearly all actives have a fitted effect of over 60% in size
Summary of the method: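 Recombinant human Clk4 (6.25 nM) phosphorylated RS repeat peptide (100 uM) with 1 uM ATP in Tris pH 7.5/MgCl2/EGTA/DTT/Triton buffer for one hour. ADP was quantified by Transcreener competitive fluorescence polarization against an ADP calibration curve.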

[13] = molecular target: Ubiquitin carboxyl-terminal hydrolase 1 (Homo sapiens) (UniProt O94782); test: Inhibitors of USP1/UAF1: Pilot qHTS (AID 504865); settings: purified USP1/UAF1, Ub-rhodamine cleavage fluorescence; series mostly up to 54.9 µM;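 note: rhodamine fluorescence freed from ubiquitin-rhodamine substrate followed over time; top concentration of the series differs between compounds; % is set by controls: 0 for no effect and ±100 for the full control effect; nearly all actives have a fitted effect of over 35% in size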
Summary of the method: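 USP1/UAF1 complex (1nM) preincubated with compound 15 min at room temperature, then Ub-Rho substrate (150nM final) added. Fluorescence read kinetically at 480/540 nm, 6 reads every 60 seconds. Buffer: 50mM HEPES pH 7.8, 0.5mM EDTA, 0.1 mg/ml BSA, 1mM TCEP, 0.01% Tween-20.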

[14] = NFAT Signaling Pathway (AID 444; active = well fitted curve in either direction with a large enough effect, not every such curve was filed as active;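 note: carbachol stimulus at about its EC50 of 1 µM final; % is set by controls: 0 for no effect and ±100 for the full control effect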); settings: Jurkat NFAT-bla M1, carbachol, beta-lactamase ratio, 5 h; at 7.69 µM (top of the series) unless noted
Summary of the method: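 Jurkat cells carrying an NFAT-driven β-lactamase reporter and co-transfected muscarinic M1 receptor were treated with compound plus carbachol (1 uM final, an EC50 level) for 5 h at 37 °C. CCF4 loading followed for 1 h at RT; 460/530 nm ratio gave %activity.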

[15] = molecular target: Glucocorticoid receptor (Homo sapiens) (UniProt P04150); test: GR-GFP Redistribution (AID 450;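 active = compounds whose dose series gives a full or clear partial fitted curve of increased nuclear translocation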; note: potency is the fitted concentration of half-maximal effect); settings: U2OS GR-GFP nuclear translocation, laser cytometry, 2 h
[16] = Confirmation and Secondary Assay for Modulators of Hemoglobin Beta Chain Splicing at IVS2 654 locus (AID 910); settings: HeLa EGFP-654 splicing reporter, GFP fluorescence, 48 h; series mostly up to 38.3 µM;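 note: per-well total GFP intensity by laser scanning cytometry after 2-day treatment; % of control where 0% means no effect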
Summary of the method: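 HeLa cells stably carrying EGFP interrupted by mutant beta-globin IVS2-654 intron (CMV-driven) were treated with compound for 2 days at 37C; corrected splicing was scored as total peak GFP intensity per well (488 nm excitation, 500-520 nm emission).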

[17] = Confirmation and Secondary Assay for Modulators of Hemoglobin Beta Chain Splicing at IVS2 705 locus (AID 930); settings: HeLa EGFP-705 splicing reporter, GFP fluorescence, 48 h; series mostly up to 38.3 µM;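 note: HeLa cells stably expressing the EGFP-705 splicing reporter; GFP fluorescence per well restored by corrected splicing of the IVS2-705 intron in EGFP; % of control where 0% means no effect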
Summary of the method: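 HeLa IVS2-705 EGFP reporter cells, 500/well, compound 2 d at 37C; correct splicing yields fluorescent EGFP. Control: 500 nM antisense PNA. Read-out: total peak GFP intensity.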

[18] = measured here: cell count channel max response
[19] = measured here: lipid channel max response

Chain of Glucocorticoid receptor (Homo sapiens) (P04150 whole entry, looked up, the tested form may be a part): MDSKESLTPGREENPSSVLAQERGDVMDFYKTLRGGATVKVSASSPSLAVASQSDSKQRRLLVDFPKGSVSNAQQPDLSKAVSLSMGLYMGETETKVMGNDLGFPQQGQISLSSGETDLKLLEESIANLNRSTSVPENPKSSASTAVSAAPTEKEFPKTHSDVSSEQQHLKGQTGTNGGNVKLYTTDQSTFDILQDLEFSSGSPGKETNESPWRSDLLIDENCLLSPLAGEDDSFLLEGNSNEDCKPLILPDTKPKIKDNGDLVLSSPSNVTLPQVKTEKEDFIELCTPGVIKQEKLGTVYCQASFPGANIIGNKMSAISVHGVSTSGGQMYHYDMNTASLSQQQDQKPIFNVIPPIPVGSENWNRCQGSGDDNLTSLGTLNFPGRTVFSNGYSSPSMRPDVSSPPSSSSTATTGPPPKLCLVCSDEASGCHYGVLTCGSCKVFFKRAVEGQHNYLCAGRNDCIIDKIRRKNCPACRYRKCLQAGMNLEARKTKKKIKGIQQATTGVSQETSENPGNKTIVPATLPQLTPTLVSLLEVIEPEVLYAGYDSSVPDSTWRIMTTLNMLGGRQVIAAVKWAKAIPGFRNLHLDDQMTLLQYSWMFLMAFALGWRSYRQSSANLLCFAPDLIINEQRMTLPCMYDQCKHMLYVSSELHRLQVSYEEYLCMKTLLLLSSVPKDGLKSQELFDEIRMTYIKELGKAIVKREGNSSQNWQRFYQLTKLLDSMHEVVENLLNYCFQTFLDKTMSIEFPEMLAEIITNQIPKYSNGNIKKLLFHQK
Chain of Lysosomal acid glucosylceramidase (Homo sapiens) (P04062 whole entry, looked up): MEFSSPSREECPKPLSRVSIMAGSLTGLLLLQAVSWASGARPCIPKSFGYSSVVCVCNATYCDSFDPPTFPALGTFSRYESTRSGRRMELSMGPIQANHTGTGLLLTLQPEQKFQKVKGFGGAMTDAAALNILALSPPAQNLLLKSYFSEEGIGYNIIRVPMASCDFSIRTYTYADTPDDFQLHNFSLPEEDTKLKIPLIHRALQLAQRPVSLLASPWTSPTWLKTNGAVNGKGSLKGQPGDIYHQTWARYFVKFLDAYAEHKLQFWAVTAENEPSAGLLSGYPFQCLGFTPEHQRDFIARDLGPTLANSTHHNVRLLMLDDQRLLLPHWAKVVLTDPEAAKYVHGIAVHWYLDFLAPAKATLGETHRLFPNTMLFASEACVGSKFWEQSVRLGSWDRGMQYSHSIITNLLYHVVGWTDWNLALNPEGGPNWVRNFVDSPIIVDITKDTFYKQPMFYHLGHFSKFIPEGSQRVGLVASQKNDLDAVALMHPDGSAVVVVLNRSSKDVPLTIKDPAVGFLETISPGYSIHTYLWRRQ
Chain of 3',5'-cyclic-AMP phosphodiesterase 4B (Homo sapiens) (Q07343 whole entry, looked up): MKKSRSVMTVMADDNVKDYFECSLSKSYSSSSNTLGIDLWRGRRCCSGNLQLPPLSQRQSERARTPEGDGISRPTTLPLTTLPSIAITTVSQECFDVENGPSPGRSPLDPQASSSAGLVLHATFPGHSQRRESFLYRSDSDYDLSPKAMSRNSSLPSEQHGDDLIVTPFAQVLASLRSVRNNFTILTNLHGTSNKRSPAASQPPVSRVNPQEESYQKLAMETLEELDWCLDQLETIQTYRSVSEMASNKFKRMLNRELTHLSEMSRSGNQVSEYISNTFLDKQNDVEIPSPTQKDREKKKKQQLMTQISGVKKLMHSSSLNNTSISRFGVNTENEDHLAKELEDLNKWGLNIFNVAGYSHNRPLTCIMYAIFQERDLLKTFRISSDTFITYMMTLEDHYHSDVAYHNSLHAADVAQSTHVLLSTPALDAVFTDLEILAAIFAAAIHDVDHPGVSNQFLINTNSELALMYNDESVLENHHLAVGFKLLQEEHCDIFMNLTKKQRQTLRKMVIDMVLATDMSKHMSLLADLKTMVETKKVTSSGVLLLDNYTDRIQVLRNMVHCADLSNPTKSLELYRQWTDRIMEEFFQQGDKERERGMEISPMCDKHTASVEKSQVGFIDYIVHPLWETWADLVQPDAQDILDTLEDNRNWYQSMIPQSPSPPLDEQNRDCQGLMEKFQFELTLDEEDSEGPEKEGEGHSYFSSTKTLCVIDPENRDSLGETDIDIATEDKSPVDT
Chain of Dual specificity protein kinase CLK4 (Homo sapiens) (Q9HAZ1 whole entry, looked up): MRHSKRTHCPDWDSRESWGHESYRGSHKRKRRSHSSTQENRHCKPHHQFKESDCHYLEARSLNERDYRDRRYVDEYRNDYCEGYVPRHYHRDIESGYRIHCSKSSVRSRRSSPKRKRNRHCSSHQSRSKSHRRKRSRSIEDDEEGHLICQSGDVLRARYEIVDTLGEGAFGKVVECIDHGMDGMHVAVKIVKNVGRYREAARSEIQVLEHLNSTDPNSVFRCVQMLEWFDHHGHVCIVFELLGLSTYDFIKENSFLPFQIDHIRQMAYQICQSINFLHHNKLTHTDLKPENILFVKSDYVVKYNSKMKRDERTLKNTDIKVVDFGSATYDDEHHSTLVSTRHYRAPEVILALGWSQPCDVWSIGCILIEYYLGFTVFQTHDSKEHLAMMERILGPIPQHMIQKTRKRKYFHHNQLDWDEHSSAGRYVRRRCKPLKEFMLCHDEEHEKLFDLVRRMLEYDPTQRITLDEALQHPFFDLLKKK
Chain of Cytochrome P450 3A4 (Homo sapiens) (P08684 whole entry, looked up): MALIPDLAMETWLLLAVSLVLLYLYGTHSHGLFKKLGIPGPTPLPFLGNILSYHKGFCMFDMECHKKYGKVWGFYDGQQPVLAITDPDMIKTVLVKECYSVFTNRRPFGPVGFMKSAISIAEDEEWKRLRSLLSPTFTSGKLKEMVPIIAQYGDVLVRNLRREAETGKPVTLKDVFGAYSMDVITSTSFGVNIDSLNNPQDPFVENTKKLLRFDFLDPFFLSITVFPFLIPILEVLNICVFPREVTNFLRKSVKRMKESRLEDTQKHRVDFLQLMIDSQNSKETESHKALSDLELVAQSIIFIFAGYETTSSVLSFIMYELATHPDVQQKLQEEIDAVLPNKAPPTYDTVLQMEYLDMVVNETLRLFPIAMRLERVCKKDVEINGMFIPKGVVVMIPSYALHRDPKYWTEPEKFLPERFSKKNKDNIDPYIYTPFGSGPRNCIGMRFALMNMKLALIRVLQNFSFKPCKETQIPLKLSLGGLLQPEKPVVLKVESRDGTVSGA
Chain of Ubiquitin carboxyl-terminal hydrolase 1 (Homo sapiens) (O94782 whole entry, looked up): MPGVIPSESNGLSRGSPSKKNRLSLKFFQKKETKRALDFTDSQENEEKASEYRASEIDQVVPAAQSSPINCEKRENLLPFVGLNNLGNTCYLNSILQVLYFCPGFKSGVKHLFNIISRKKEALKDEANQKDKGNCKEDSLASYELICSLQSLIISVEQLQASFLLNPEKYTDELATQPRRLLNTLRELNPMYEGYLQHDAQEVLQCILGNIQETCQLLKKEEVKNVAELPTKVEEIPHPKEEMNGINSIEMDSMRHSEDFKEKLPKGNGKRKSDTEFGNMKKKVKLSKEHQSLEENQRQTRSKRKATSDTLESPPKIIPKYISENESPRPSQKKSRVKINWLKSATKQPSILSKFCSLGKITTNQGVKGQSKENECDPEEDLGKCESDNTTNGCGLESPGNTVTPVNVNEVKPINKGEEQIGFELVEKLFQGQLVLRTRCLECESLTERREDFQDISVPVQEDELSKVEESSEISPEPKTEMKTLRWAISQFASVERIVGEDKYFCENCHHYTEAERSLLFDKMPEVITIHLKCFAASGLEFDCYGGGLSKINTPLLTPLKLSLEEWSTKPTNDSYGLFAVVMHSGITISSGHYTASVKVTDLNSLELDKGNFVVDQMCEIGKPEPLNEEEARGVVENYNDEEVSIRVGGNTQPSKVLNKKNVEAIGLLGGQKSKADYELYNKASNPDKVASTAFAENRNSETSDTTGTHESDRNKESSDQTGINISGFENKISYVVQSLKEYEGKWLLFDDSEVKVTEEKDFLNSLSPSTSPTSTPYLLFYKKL

O=C(c1cc(C(F)(F)F)cc(C(F)(F)F)c1)N1CCC2(CC1)CCN(c1ccncc1)CC2
inactive: Potency [1] > 11.4 µM | activity change, negative = inhibition [2] 24.2% | activity, negative = inhibition [3] 16.4% | Potency [4] > 46 µM | outcome [5] | Potency [6] | activity change, negative = inhibition [7] 0.636% | Potency [8] | Potency [9]
0.493%: max response [7, 19]
-1.35%: max response [7, 18]

O=c1c(-c2cccs2)nc2cnc(N3CCNCC3)nc2n1CCc1ccccc1
inactive: Potency [1] > 11.4 µM | Potency [4] > 46 µM | Potency [10] | Potency [11] | Potency [12] | Potency [13] | Potency [8] | Potency [9]
active: activity change, negative = inhibition [2] 82.5% [activator]

Cc1noc(C)c1-c1nc(N2CCNCC2)c2ccccc2n1
inactive: Potency [1] > 11.4 µM | activity change, negative = inhibition [2] 18.5% | activity change, negative = inhibition [14] -3.25% | activity, negative = inhibition [3] 13.9% | Potency [15] > 46 µM | Potency [4] > 46 µM | outcome [5] | Potency [10] | outcome [16] | outcome [17] | activity change, negative = inhibition [7] 9.99% | Potency [8]
11.4%: max response [7, 18]
active: Potency [9] 14.1 µM
19.2%: max response [7, 19]
